Shown are actives, neighbours in structure and some others; about 12% of the full set was active somewhere.
JMJD2A Tudor = JMJD2A Tudor domain (human) inhibition | Potency, µM (titrated, usually from 114 µM), inactives show at the top dose activity change, negative = inhibition, hits mostly inhibitors | O75164 | 390,000 compounds, 4.4% hits | AlphaScreen JMJD2A-Tudor / H3K4me3 peptide binding | AID 504339; also: potency is read from the fitted curve at half-maximal effect; % is scaled to controls: 0 for no effect and ±100 for the full control effect; nearly all actives have a fitted effect of over 50% in size
PLK1 PBD block = blocks phosphopeptide binding to human PLK1 polo-box domain | P53350 | AID 720504 | Plk1 PBD binding of FITC phosphopeptide, fluorescence polarization | Potency, µM, inactives show max response, negative = inhibition, most hits filed as inhibitors | 360,000 compounds, 2.8% hits; also: potency is read from the fitted curve at half-maximal effect; series mostly up to about 57 µM; % is scaled to controls: 0 for no effect and ±100 for the full control effect; nearly all actives have a fitted effect of over 65% in size
G9a block = inhibitors of human histone lysine methyltransferase G9a; 350,000 compounds, 8.8% hits; Q96KQ7; G9a H3K9 monomethylation, AlphaScreen, 2 h; Potency, µM (series often up to 102 µM), for the others: at the highest dose activity, negative = inhibition, actives largely listed as inhibitors; also: potency is read from the fitted curve at half-maximal effect; % is scaled to controls: 0 for no effect and ±100 for the full control effect; nearly all actives have a fitted effect of over 75% in size
Target sequence (Q96KQ7 913-1193 limits assumed): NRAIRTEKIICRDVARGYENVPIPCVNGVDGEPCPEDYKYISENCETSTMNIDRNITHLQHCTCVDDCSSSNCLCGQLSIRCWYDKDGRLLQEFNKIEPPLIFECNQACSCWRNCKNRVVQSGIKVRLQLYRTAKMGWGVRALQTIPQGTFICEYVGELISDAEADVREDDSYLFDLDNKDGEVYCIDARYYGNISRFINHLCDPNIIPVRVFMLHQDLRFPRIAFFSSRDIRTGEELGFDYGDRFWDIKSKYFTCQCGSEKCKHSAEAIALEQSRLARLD
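AlphaScreen detection with an anti-monomethyl H3K9 antibody quantified product after a 2 h room-temperature reaction containing 500 nM biotinylated H3K9 peptide, 20 µM SAM and 20 nM enzyme, which had been preincubated 15 min with compound.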
BAZ2B inh = BAZ2B (human) inhibition; Potency, µM (top dose mostly 114 µM), for the others: top-dose activity change, negative = inhibition, usual class: inhibitors; 360,000 compounds, 4.4% hits; AID 504333; AlphaScreen BAZ2B-H3K14Ac peptide displacement; also: potency is read from the fitted curve at half-maximal effect; % is scaled to controls: 0 for no effect and ±100 for the full control effect; nearly all actives have a fitted effect of over 60% in size
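AlphaScreen luminescence quantifies BAZ2B engagement of H3K14Ac peptide; the protein and biotinylated peptide are both at 50 nM final, buffer PBS pH 7.4 with 0.01% Tween-20, all steps at room temperature.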
PI5P4K alpha inh = PI5P4K alpha (human) kinase inhibition | max response, % | 330,000 compounds, 1.2% hits | PI5P4Kalpha enzyme, ADP-Glo luminescence, 60 min; stronger effect = lower value | P48426; active = max response of -50% or lower; inconclusive = between -30% and -50%; inactive = -30% or higher; also: value at the top dose of about 77 µM; % is scaled to controls: 0 for no effect and ±100 for the full control effect
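Luminescence from ADP-Glo served as readout of PI5P4Kalpha activity in a qHTS format. Reaction: enzyme, substrate, compound, ATP at 5 microM final, 60 min at RT.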
HP1b binding inh = blocks HP1-beta chromodomain binding to methylated histone tails; P83916; AlphaScreen HP1-beta / biotin-H3K9me3 peptide binding; Potency, µM (titrated, usually from 114 µM), for the others: top-dose activity change, negative = inhibition, actives largely listed as inhibitors; 390,000 compounds, 0.56% hits; AID 540317; also: potency is read from the fitted curve at half-maximal effect; nearly all actives have a fitted effect of over 70% in size
Target sequence (P83916 whole entry, looked up): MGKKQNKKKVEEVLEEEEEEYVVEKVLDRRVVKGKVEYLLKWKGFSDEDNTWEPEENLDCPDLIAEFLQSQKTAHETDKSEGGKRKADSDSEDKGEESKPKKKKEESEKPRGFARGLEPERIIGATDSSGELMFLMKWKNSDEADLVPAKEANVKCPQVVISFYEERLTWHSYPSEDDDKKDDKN
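Compound inhibition of the preformed complex between 50 nM HP1-beta and 50 nM biotinylated H3K9me3 peptide was read by AlphaScreen. Buffer was PBS pH 7.4 with 0.01% Tween-20. Incubations ran 30 min at room temperature, with 10 ug/mL donor/acceptor beads.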
Numbers without * were called inactive; ? = inconclusive; / = not tested or not shown; [ ] = remark or other dose. Unless noted, calls follow the shape of the dose curve; as a rule, active = well fitted curve in the direction sought with a large enough effect; inconclusive = small, poorly fitted or top-dose-only effect, or another doubt; inactive = no such curve, though single readings can be large; an effect the other way counts as inactive or inconclusive.

SMILES	JMJD2A Tudor	PLK1 PBD block	G9a block	BAZ2B inh	PI5P4K alpha inh	HP1b binding inh
Cc1nn(Cc2ccc(C(=O)NN)cc2)c(C)c1Cl	-14.2%	7.8%	1.9%	-4.8%	-3.6	32.3%
Cc1cccc2sc(NC(=O)C3CCCN(S(=O)(=O)c4cccc5nonc45)C3)nc12 (stereo unspecified)	-20.9%	23.7%	?	2.4%	-3.1	8.9%
COc1ccccc1OCc1ccc(C(=O)N/N=C/c2ccco2)cc1	-15.1%	-5.6%	6.8%	-8.1%	5.7	17.3%
CCn1c(=O)c2cc(C(=O)N(CC(C)C)CC(C)C)sc2c2ccccc21	6.7%	/	3.5%[59 µM]	5.5%	/	40.7%
O=C(CN1C(=O)NC2(CCCC2)C1=O)NNC(=O)c1ccccc1	-0.7%	-6.5%	-0.6%	3.1%	0.4	25.1%
COc1ccc(C(=O)Nc2nnc(S(=O)(=O)N3CCN(c4ccc(C)cc4)CC3)s2)cc1	0.0%	/	-7.1%[59 µM]	-14.8%	/	20.1%
Cn1c(=O)c(C(=O)CN2CCc3ccccc32)c(N)n(Cc2ccccc2)c1=O	50.1µM*	29.9µM*	35.5µM*	6.4%	-18.6	-3.6%
O=C1NN(c2ccccc2)C(=O)/C1=C\c1ccccc1	-14.6%	8.44µM*	39.8µM*	-20.7%	-0.8	33.4%
COc1ccc(OC)c(CN2CCN(Cc3ccc(OC)c(OC)c3OC)CC2)c1	/	-16.6%	/	/	-15.6	/
Cc1cccc(C)c1NC(=O)CCCCCC1NC(=O)NC1C (stereo unspecified)	2.9%	1.5%	12.6µM*	8.91µM*	7.4	52.9%
Cc1ccc(CNC(=O)c2cnn(-c3cccc(C)c3)c2C2CCN(C(=O)OC(C)(C)C)CC2)cc1	-33.0%	/	?	2.0%[57.1 µM]	/	1.2%
O=C(N/N=C/c1ccc(O)c(O)c1)c1ccc(-n2cnnn2)cc1	?	-8.2%	?	50.1µM*	-22.9	-12.2%
CC(=O)Nc1ccc(S(=O)(=O)Nc2cccc(-c3csc(C)n3)c2)cc1	-4.8%	7.5%	8.9%[0.501 µM]	-6.1%	0.7	38.9%
O=C(CSc1ccc(Br)cc1)NC1CCS(=O)(=O)C1 (stereo unspecified)	0.7%	16.8µM*	4.9%	11.3%	-0.3	19.8%
O=C(O)c1c[nH]c2c(C(F)(F)F)cccc2c1=O	25.1µM*	-0.1%	35.5µM*	?	0.8	32.1%
C=CCSC1=C(C#N)C(c2cccc(OC)c2)CC(=O)N1 (stereo unspecified)	-8.2%	-30.0%	44.7µM*	4.7%	1.4	-6.3%
COc1cc(-c2nc(Cc3c(F)cccc3Cl)no2)cc(OC)c1OC	-10.3%	-3.8%	?	50.1µM*	/	61.0%
Cc1ccc(Cn2c(SCCN3CCOCC3)nc3c2c(=O)n(C)c(=O)n3C)cc1	-18.8%	-5.8%	14.6%	8.2%	/	18.3%
Cc1ccc(C2CC(=O)NC(SCC(=O)Nc3nccs3)=C2C#N)cc1 (stereo unspecified)	-6.2%	-13.3%	?	-22.0%	-10.3	44.3%
O=C1CCC/C1=C/Nc1cccc(F)c1	50.1µM*	18.9µM*	/	-20.7%	-13.5	-10.6%
O=C1NC(=O)C2(N1)C(=O)c1cccc3cccc2c13 (stereo unspecified)	/	10.6µM*	/	/	0.5	/
COc1ccc(-c2nc(CN3CCN(C(=O)c4ccco4)CC3)c(C)o2)cc1OC	-18.7%	-19.0%	56.2µM*	13.7%[57.1 µM]	-5.5	19.4%
CCCC(=O)NC(c1ccc(C(C)C)cc1)c1ccc2cccnc2c1O (stereo unspecified)	-20.5%	-12.3%	75.6%	-23.0%	-2.6	52.8%
COc1ccccc1/C=c1\sc2nc(-c3ccco3)nn2c1=O	17.8µM*	?	20µM*	35.5µM*	-69.2*	50.1µM*
Cc1ccc(N2C(=O)C(Cl)=C(N3CCCCCC3)C2=O)c(C)c1	118.3%	-1.0%	168.8%	97.1%	-1.0	159.9%
SMILES	JMJD2A Tudor	PLK1 PBD block	G9a block	BAZ2B inh	PI5P4K alpha inh	HP1b binding inh
CCc1nn2c(=O)c(S(=O)(=O)Nc3ccc(OC)c(Cl)c3)c(C)nc2s1	-17.8%	/	?	-9.3%	/	16.1%
COC(=O)c1ccccc1NC(=S)N(C)C	-12.7%	-5.4%	24.5%[59 µM]	-0.5%	4.7	3.1%
Cc1ccc(CNC(=O)C(=O)Nc2nccs2)cc1	-26.6%	-2.2%	17.8µM*	?	-19.4	9.2%
O=C(NC(=S)Nc1ccc2[nH]c(=O)[nH]c2c1)c1cc(Br)ccc1Cl	12.1%	0.4%	-3.7%[12.7 µM]	-8.0%	-1.8	42.0%
COC(=O)C1CSc2[nH]c(=O)sc2C1c1ccc(OC)c(OC)c1 (stereo unspecified)	-9.0%	?	70.8µM*	-28.8%	3.1	-4.8%
CCCCC[C@@H]1C=C(C(=O)O)[C@H](c2ccc(C)cc2)N1S(=O)(=O)c1ccc(C)cc1	89.1µM*	-21.4%	/	/	14.5	-0.2%
Cc1ccc(NC(=S)NCc2ccc3[nH]c4c(c3c2)CCCC4)cc1	50.1µM*	-24.5%	44.7µM*	35.5µM*	7.0	?
CCOc1ccc(C(=O)Nc2ccc(-c3nc4ccccc4[nH]3)cc2)cc1[N+](=O)[O-]	79.4µM*	4.1%	6.0%[59 µM]	-25.2%	-3.9	60.8%
Fc1ccc(-n2cc(-c3ccccc3)c3c(NN4CCOCC4)ncnc32)cc1	?	-5.8%	-29.6%[59 µM]	?	-4.4	?
CCOC(=O)N1CCN(C(=O)COc2ccc(S(=O)(=O)NC(C)C)cc2)CC1	-4.2%	-9.2%	44.7µM*	1.9%	8.1	53.4%
C#Cc1ccc(NC(=O)C2(C)CCN2C(=O)CC(c2ccccc2)c2ccccc2)cc1 (stereo unspecified)	/	-8.3%	/	/	20.6	/
COc1cccc(-c2nc(CS(=O)(=O)CC(=O)NC3CCC(C)CC3)c(C)o2)c1 (stereo unspecified)	?	23.8µM*	-9.6%	-11.4%	-17.6	-1.6%
CCCNc1nc2ccccc2c(=O)[nH]1	-2.1%	-9.5%	7.8%	4.2%	-0.1	1.7%
Cc1ccc(-n2ccnc(NCc3ccccc3)c2=O)cc1C	-17.2%	/	?	?	/	-15.8%
C[N+](C)(C)CC/C=C1/c2ccccc2CSc2ccccc21	50.1µM*	-10.6%	?	79.4µM*	4.7	43.3%
CC(=O)C1=C(C)OC(N)=C(C#N)C1c1cccc([N+](=O)[O-])c1 (stereo unspecified)	-13.5%[11.4 µM]	?	44.7µM*	-34.3%	-21.3	7.1%
CCCNC(=O)C1(C)CCN(Cc2cc(-c3ccccc3)on2)C1 (stereo unspecified)	/	-10.1%	/	/	-2.5	/
O=C(Cc1ccc(Cl)cc1)Nc1ccc2nn(-c3ccccc3)nc2c1	-2.6%	/	3.9%[59 µM]	-1.7%	/	31.7%
